{"source": "the supplement of paper PMC8728848", "binders": {"B1": {"name": "UDA (Urtica dioica), P11218 (protein)", "chain": "MMMRFLSAVVIMSSAMAVGLVSAQRCGSQGGGGTCPALWCCSIWGWCGDSEPYCGRTCENKCWSGERSDHRCGAAVGNPPCGQDRCCSVHGWCGGGNDYCSGSKCQYRCSSSVRGPRVALSGNSTANSIGNVVVTEPLFDQMFSHRKDCPSQGFYSYHSFLVAAESFPAFGTIGDVATRKREVAAFLAHISQATSGERSDVENPHAWGLCHINTTTVTENDFCTSSDWPCAAGKKYSPRGPIQLTHNFNYGLAGQAIGEDLIQNPDLVEKDPIISFKTALWFWMSQHDNKPSCHDIVLNANSAANRIPNKGVIGNIISRAFGHDDFAVRSSSIGFYKRYCDMLGVSYGHDLKYWFDNTPSSEFQRIQMRVAA"}}, "assay_in_all_cases": "glycan array binding signal (z-score within array); higher = stronger binding", "conditions_in_all_cases": "glycan notation: IUPAC condensed, linker removed", "key": {"[1]": {"target": "Fuc(a1-2)Gal(b1-3)GalNAc(b1-3)Gal", "procedure,_shortened": "(§1)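 Glycan array binding is given as a within-array Z-score, which can be read as non-binding when negative. The arrays, 3228 of them, came from the Consortium for Functional Glycomics database and were retained only where the protein sequence was available. Z-scores were averaged across arrays of the same protein sequence at different concentrations or buffers and across linkers.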"}, "[2]": {"target": "Fuc(a1-2)Gal(b1-3)GlcNAc(b1-3)[Gal(b1-4)GlcNAc(b1-6)]Gal(b1-4)Glc", "procedure,_shortened": "as §1"}, "[3]": {"target": "Fuc(a1-2)Gal(b1-3)GlcNAc6S", "procedure,_shortened": "as §1"}, "[4]": {"target": "Fuc(a1-2)Gal(b1-4)GlcNAc(b1-2)[Fuc(a1-2)Gal(b1-4)GlcNAc(b1-4)]Man(a1-3)[Fuc(a1-2)Gal(b1-4)GlcNAc(b1-2)Man(a1-6)]Man(b1-4)GlcNAc(b1-4)GlcNAc", "procedure,_shortened": "as §1"}, "[5]": {"target": "Fuc(a1-2)Gal6S(b1-3)GlcNAc", "procedure,_shortened": "as §1"}, "[6]": {"target": "Fuc(a1-2)[Gal(a1-3)]Gal(b1-3)GlcNAc", "procedure,_shortened": "as §1"}, "[7]": {"target": "Fuc(a1-2)[GalNAc(a1-3)]Gal(b1-4)GlcNAc(b1-3)Gal(b1-4)GlcNAc", "procedure,_shortened": "as §1"}, "[8]": {"target": "Fuc(a1-3)[Gal(b1-4)]GlcNAc(b1-2)Man(a1-3)[Fuc(a1-3)[Gal(b1-4)]GlcNAc(b1-2)Man(a1-6)]Man(b1-4)GlcNAc(b1-4)GlcNAc", "procedure,_shortened": "as §1"}, "[9]": {"target": "Fuc(a1-3)[GalNAc(b1-4)]GlcNAc", "procedure,_shortened": "as §1"}, "Fuc(a1-4)GlcNAc": {"target": "Fuc(a1-4)GlcNAc", "procedure,_shortened": "as §1"}, "Gal(a1-3)Gal": {"target": "Gal(a1-3)Gal", "procedure,_shortened": "as §1"}, "[10]": {"target": "Gal(a1-3)Gal(b1-3)GlcNAc(b1-3)GalNAc", "procedure,_shortened": "as §1"}, "[11]": {"target": "Gal(a1-3)Gal(b1-4)[Fuc(a1-3)]GlcNAc", "procedure,_shortened": "as §1"}, "Gal(a1-4)Gal(b1-4)GlcNAc": {"target": "Gal(a1-4)Gal(b1-4)GlcNAc", "procedure,_shortened": "as §1"}, "Gal(b1-3)GalNAc(b1-3)Gal": {"target": "Gal(b1-3)GalNAc(b1-3)Gal", "procedure,_shortened": "as §1"}, "[12]": {"target": "Gal(b1-3)GalNAc(b1-4)Gal(b1-4)Glc", "procedure,_shortened": "as §1"}, "[13]": {"target": "Gal(b1-3)GalNAc(b1-4)[Neu5Ac(a2-3)]Gal(b1-4)Glc", "procedure,_shortened": "as §1"}, "[14]": {"target": "Gal(b1-3)GlcNAc(a1-6)Gal(b1-4)GlcNAc", "procedure,_shortened": "as §1"}, "[15]": {"target": "Gal(b1-3)GlcNAc(b1-2)Man(a1-3)[Gal(b1-3)GlcNAc(b1-2)Man(a1-6)]Man(b1-4)GlcNAc(b1-4)GlcNAc", "procedure,_shortened": "as §1"}, "[16]": {"target": "Gal(b1-3)GlcNAc(b1-2)Man(a1-3)[Gal(b1-3)GlcNAc(b1-2)Man(a1-6)]Man(b1-4)GlcNAc(b1-4)[Fuc(a1-6)]GlcNAc", "procedure,_shortened": "as §1"}, "[17]": {"target": "Gal(b1-3)GlcNAc(b1-6)[Gal(b1-3)]GalNAc", "procedure,_shortened": "as §1"}, "[18]": {"target": "Gal(b1-3)[Neu5Ac(b2-6)]GalNAc", "procedure,_shortened": "as §1"}, "Gal(b1-4)GlcNAc": {"target": "Gal(b1-4)GlcNAc", "procedure,_shortened": "as §1"}, "[19]": {"target": "Gal(b1-4)GlcNAc(b1-2)Man(a1-3)[Man(a1-6)]Man(b1-4)GlcNAc(b1-4)GlcNAc", "procedure,_shortened": "as §1"}, "[20]": {"target": "Gal(b1-4)GlcNAc(b1-2)[Gal(b1-4)GlcNAc(b1-4)]Man(a1-3)[GlcNAc(b1-4)][Gal(b1-4)GlcNAc(b1-2)[Gal(b1-4)GlcNAc(b1-6)]Man(a1-6)]Man(b1-4)GlcNAc(b1-4)GlcNAc", "procedure,_shortened": "as §1"}, "[21]": {"target": "Gal(b1-4)GlcNAc(b1-3)Gal(b1-4)GlcNAc(b1-3)Gal(b1-4)GlcNAc(b1-3)Gal(b1-4)GlcNAc(b1-3)Gal(b1-4)GlcNAc(b1-2)Man(a1-3)[Gal(b1-4)GlcNAc(b1-3)Gal(b1-4)GlcNAc(b1-3)Gal(b1-4)GlcNAc(b1-3)Gal(b1-4)GlcNAc(b1-3)Gal(b1-4)GlcNAc(b1-2)Man(a1-6)]Man(b1-4)GlcNAc(b1-4)[Fuc(a1-6)]GlcNAc", "procedure,_shortened": "as §1"}, "[22]": {"target": "Gal3S(b1-4)[Fuc(a1-3)]GlcNAc", "procedure,_shortened": "as §1"}, "GalNAc(a1-3)GalNAc": {"target": "GalNAc(a1-3)GalNAc", "procedure,_shortened": "as §1"}, "[23]": {"target": "GalNAc(a1-3)GalNAc(b1-3)Gal(a1-4)Gal(b1-4)GlcNAc", "procedure,_shortened": "as §1"}, "GlcA(b1-3)Gal": {"target": "GlcA(b1-3)Gal", "procedure,_shortened": "as §1"}}, "note": "Only a selection was taken, and the strongest signals are over-represented in it overall."}
{"binder": "B1", "values": [{"measurement": "glycan array binding signal (z-score)", "setting": "[1]", "result": -0.215}, {"measurement": "glycan array binding signal (z-score)", "setting": "[2]", "result": -0.109}, {"measurement": "glycan array binding signal (z-score)", "setting": "[3]", "result": -0.182}, {"measurement": "glycan array binding signal (z-score)", "setting": "[4]", "result": -0.161}, {"measurement": "glycan array binding signal (z-score)", "setting": "[5]", "result": -0.184}, {"measurement": "glycan array binding signal (z-score)", "setting": "[6]", "result": -0.167}, {"measurement": "glycan array binding signal (z-score)", "setting": "[7]", "result": -0.054}, {"measurement": "glycan array binding signal (z-score)", "setting": "[8]", "result": -0.165}, {"measurement": "glycan array binding signal (z-score)", "setting": "[9]", "result": -0.172}, {"measurement": "glycan array binding signal (z-score)", "setting": "Fuc(a1-4)GlcNAc", "result": -0.178}, {"measurement": "glycan array binding signal (z-score)", "setting": "Gal(a1-3)Gal", "result": -0.189}, {"measurement": "glycan array binding signal (z-score)", "setting": "[10]", "result": -0.177}, {"measurement": "glycan array binding signal (z-score)", "setting": "[11]", "result": -0.183}, {"measurement": "glycan array binding signal (z-score)", "setting": "Gal(a1-4)Gal(b1-4)GlcNAc", "result": -0.101}, {"measurement": "glycan array binding signal (z-score)", "setting": "Gal(b1-3)GalNAc(b1-3)Gal", "result": -0.178}, {"measurement": "glycan array binding signal (z-score)", "setting": "[12]", "result": -0.186}, {"measurement": "glycan array binding signal (z-score)", "setting": "[13]", "result": -0.189}, {"measurement": "glycan array binding signal (z-score)", "setting": "[14]", "result": -0.166}, {"measurement": "glycan array binding signal (z-score)", "setting": "[15]", "result": 0.04}, {"measurement": "glycan array binding signal (z-score)", "setting": "[16]", "result": -0.156}, {"measurement": "glycan array binding signal (z-score)", "setting": "[17]", "result": -0.177}, {"measurement": "glycan array binding signal (z-score)", "setting": "[18]", "result": -0.187}, {"measurement": "glycan array binding signal (z-score)", "setting": "Gal(b1-4)GlcNAc", "result": 0.006}, {"measurement": "glycan array binding signal (z-score)", "setting": "[19]", "result": 4.63}, {"measurement": "glycan array binding signal (z-score)", "setting": "[20]", "result": -0.17}, {"measurement": "glycan array binding signal (z-score)", "setting": "[21]", "result": 1.52}, {"measurement": "glycan array binding signal (z-score)", "setting": "[22]", "result": -0.184}, {"measurement": "glycan array binding signal (z-score)", "setting": "GalNAc(a1-3)GalNAc", "result": -0.191}, {"measurement": "glycan array binding signal (z-score)", "setting": "[23]", "result": -0.177}, {"measurement": "glycan array binding signal (z-score)", "setting": "GlcA(b1-3)Gal", "result": -0.173}]}
